87 compounds from PubChem BioAssay AID743093 (The Scripps Research Institute Molecular Screening Center, 2013) can be followed below.

The campaign covered roughly 150,000 compounds. About 100 (0.067%) were called active. This excerpt belongs to a sample that is enriched for actives. A number with no mark means an inactive call.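 How the source made its calls: active means inhibition above the mean plus 3 SD of compounds within the control limits, set per campaign (cut at about 38% in these data); inactive means the rest.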

The test can be described thus: late stage P. falciparum gametocyte viability inhibitors, primary screen, ATP luminescence, HTS (AID 743093).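 Further: 0% = DMSO wells and 100% = medium only without gametocytes.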 Conditions: P. falciparum stage V gametocytes, 24 h, at 10.9 µM, active compounds read high.
For `N#C/C(=C\c1ccc(-c2cccc([N+](=O)[O-])c2)o1)C(=O)NCCN1CCOCC1`, the inhibition – broadly, the change of the read-out against control, counted positive when it falls – is -28.5%.
Next, `C=CC[C@@H](CC(=O)N[C@@H](CO)Cc1ccccc1)C(=O)NCCOC(=O)[C@@H](CC=C)CC(=O)OC(C)(C)C`: -18.1%; `Cc1ccc2c(O)c(Cc3ccccc3)c(=O)[nH]c2n1`: -11.8%.
For `COc1ccc(OC)c(C(=O)NC(CC(N)=O)c2ccc(N3CCC(N4CCCCC4)CC3)c([N+](=O)[O-])c2)c1` (configuration not stated), the inhibition was 0.29%.
Next, `O=Cc1c(NCCCN2CCCC2=O)c2ccccc2[nH]c1=O`: -5.27%.
In the case of `O=C1C(=O)N(CCCO)C(c2ccccc2)/C1=C(\O)c1ccc(Br)cc1` (configuration not stated) it was 2.05%; in that of `COc1ccc(-c2sc3ccc(OC)cc3c2C#Cc2ccccn2)cc1`, 11.6%.
As for `CC(C)Cc1nnc(NC(=O)CCc2ccccc2)s1`, the inhibition was -5.6%.
Next, `COc1ccc(-c2c(C#Cc3ccccc3)c3ccccc3n2C)cc1`: -4.41%; `CC(=O)Cn1cnc2c(cnn2-c2ccccc2)c1=O`: 2.17%; `CCCNC(=S)N1CCC(NC(=O)c2ccc(OC)cc2)CC1`: -3.26%.
Next, `COc1ccccc1-n1cn[nH]c1=S`: 2.72%.
In the case of `O=C(C1CCC1)N1CCN(c2ccccc2)CC1` it was 10.5%; in that of `Cc1cccc(NC(=O)C(C)SCc2ccccc2)c1` (configuration not stated), -2.36%.
Turning to `CC(C)NC(=O)/C(C#N)=C\c1ccc(N(C)C)c(Br)c1`, the inhibition was 7.74%.
Turning to `CCN1N=C(c2ccccc2)CCC1=O`, the inhibition is -22.1%.
In the case of `N#CCSc1nc(-c2ccccc2)nc2ccc(F)cc12` it was -8.79%; in that of `COc1cc(OC)cc(-c2sc3ccc(OC)cc3c2-c2ccc3cc[nH]c3c2)c1`, 5.06%.
`Cc1ccc(S(=O)(=O)N2CCN(c3ccccc3)CC2)cc1C`: the inhibition was 0.96%.
Next, `Cc1nnc(C)c2c(C)n(N)c(C)c12`: -1.23%; `Cc1cc(N2CCN(c3ccccc3)CC2)nc(N2CCOCC2)n1`: -32.2%; `CCOc1ccc(-n2c(SCC(N)=O)nnc2-c2ccco2)cc1`: -6.2%.
In the case of `O=S(=O)(c1ccc(Cl)cc1)N1CCCN(c2ccc(C(F)(F)F)cn2)CC1` it was -9.4%; in that of `CCc1ccc(NC(=O)N[C@H](C(=O)O)C(C)CC)cc1` (some centres not stated), -3.41%.
In the case of `CCCc1ccc(OCCNC(=O)c2ccccc2Br)cc1` it was 17.8%; in that of `Nc1cccnc1Sc1ccccc1`, -1.9%.
Take `CCCc1nc2oc3c(=O)[nH]cnc3c2c2c1COC(C)(C)C2`: the inhibition was 8.46%.
For the compound `COc1ccccc1C1=CC(=O)C[C@H](c2ccc(F)cc2)C1`, the inhibition was -32.5%.
`O=C1NC[C@@H](c2ccccc2)OC(=O)[C@H](Cc2ccc(F)cc2)CC/C=C/C[C@H]1CC(=O)N(CCO)Cc1ccccc1`: the inhibition is 4.53%.
In the case of `O=S(=O)(c1cccc(C(F)(F)F)c1)N1CCN(c2cnccn2)CC1` it was -34.2%.
In the case of `COc1cc(OC)cc(-c2c(C#Cc3ccsc3)c3cc(-c4ccc(SC)cc4)ccc3n2C)c1` it was 3.56%; in that of `Cc1c(NC(=O)CSCc2ccccc2)cccc1C(=O)O`, 19%; in that of `CCNC(=O)CCc1nc(-c2ccc(C)cc2)no1`, -1.21%.
In the case of `COc1ccc(NC(=O)c2cc(-c3ccc(C)cc3)on2)cc1` it was -2.96%; in that of `O=C(CNc1ccc(F)cc1F)NC(=O)NCc1ccco1`, -14.3%.
For the compound `COc1ccc(NC(=O)C2=NNC(=O)CC2)cc1S(=O)(=O)N1CCCCC1`, the inhibition was 3.13%.
Next, `Cn1c(=O)c2c(-c3cccc(Br)c3)c(C#N)c(N)nc2n(C)c1=O`: -18.2%.
Next, `CN(Cc1ccccc1)C(=O)c1ccc(COc2ccccc2)cc1`: -8.25%.
In the case of `CCC(CO)Oc1cc(NC(=O)c2cccc(F)c2)c2ncn(C(C)C)c2c1` (configuration not stated) it was -8.65%; in that of `CCOC(=O)C1=C(c2ccc(OC)cc2)C(=O)c2ccccc2C1=O`, -27.7%; in that of `OC(CNC1CCCC1)COc1ccc(F)cc1` (configuration not stated), -4.99%.
Take `Cn1cc(CN2CCC(C(O)CCc3ccccc3)CC2)c(-c2ccccc2F)n1` (configuration not stated): the inhibition was 9.2%.
As to `CCCn1c(C2CCCN2c2nc(-c3ccc(C)cc3)cs2)nc2cc(Cl)c(N3CCCCC3)cc21` (configuration not stated), the inhibition was 10.4%.
In the case of `Nc1nnnn1/N=C/c1cc([N+](=O)[O-])ccc1O` it was -1.33%; in that of `CC1CCC(CN2CCN=C2N(C)C)CC1` (configuration not stated), -5.33%; in that of `Clc1ccc(C[n+]2cc(-c3ccccc3)n3c2CCC3)cc1`, 1.51%.
In the case of `Cc1ccc(S(=O)(=O)Nc2nc(C)cc(-n3nc(C)cc3C)n2)cc1`, the inhibition is 10.5%.
Next, `CC(=O)Nc1ccc(NC(=O)CSc2nnnn2-c2ccccc2F)cc1`: -3.76%.
In the case of `CN(C)CCCNC(=S)N1CCC(c2nc3ccccc3[nH]2)CC1` it was -17.4%.
In the case of `COc1ccc(CN(Cc2ccc(OC)cc2)C(=O)c2cccs2)cc1` it was 2.88%.
For the compound `CCSCc1nc(N)nc(NCCc2ccccc2)n1`, the inhibition was -2.31%.
In the case of `Cc1cc2nc3n(c2cc1C)CC1CC(C(=O)NCCC(C)C)N(C)C31` (configuration not stated), the inhibition was 6.88%.
In the case of `C/C(=N/NC(=O)CN1CCN(S(=O)(=O)c2ccc(Br)cc2)CC1)c1ccncc1` it was -12.4%; in that of `CCC1=NN2C(=N)/C(=C/c3cc(C)n(-c4ccccc4)c3C)C(=O)N=C2S1`, 20.8%; in that of `Cc1cc(C)n(-c2ccc(Cl)c(C(=O)O)n2)n1`, 8.49%.
Next, `CN(C(=O)c1cccc(NC(=O)Cc2ccc([N+](=O)[O-])cc2)c1)C1CCC1`: -9.69%.
In the case of `O=C1C=C(c2cccc(Cl)c2O)C[C@@H](c2ccc(F)cc2)C1` it was -16.5%; in that of `O=C(NC(=O)N1CCSCC1)c1c(Cl)cccc1Cl`, -10.9%.
Take `CCC(C(=O)NCCC(C)C)N(Cc1ccccc1Cl)C(=O)c1snc(C(N)=O)c1N` (configuration not stated): the inhibition was -26.1%.
For `O=C(c1ccco1)N1CCN(c2cccc(Cl)c2)CC1`, the inhibition was 4.74%.
In the case of `O=C(Nc1nnc(CCN2CCCCC2)s1)c1cccc(Cl)c1` it was 7.08%; in that of `Cc1cc(N/N=C\c2ccc(Br)cc2)nc(-n2nc(C)cc2C)n1`, -0.66%; in that of `COC(=O)[C@]1(C)N[C@H](c2ccc(-c3ccc(Cl)c(Cl)c3)cc2)[C@@H]2C(=O)N(C)C(=O)[C@@H]21`, 15.7%.
Next, `CN(c1ccc(OCC(=O)NC2=NCCS2)cc1)S(=O)(=O)c1ccc(F)cc1`: -8.94%; `CCOC(=O)C1(CCOc2ccccc2)CCN(Cc2cc(OC)cc(OC)c2)CC1`: 9.31%.
Next, `CCOC(=O)c1cnc(COc2ccccc2Cl)[nH]c1=O`: -10.2%.
With `COc1ccc(S(=O)(=O)NCCCc2ccccc2)cc1`, the inhibition was -6.3%.
Next, `N=c1n(CCc2ccccc2)c2ccccc2n1Cc1ccccc1F`: 59.9% (active); `O=C(O)CCC(=O)N(Cc1ccccc1)Cc1ccccc1`: -4.24%; `CCOC(=O)c1c(C)[nH]c(=S)c(C#N)c1-c1ccccc1`: -28.7%.
In the case of `O=C1N[C@@H](Cc2ccccc2)C(=O)N2[C@H]1C[C@]1(Br)c3ccccc3N(S(=O)(=O)c3ccccc3)[C@H]21` it was 12.6%; in that of `COc1ccccc1OCCCCCCN1CCN(C)CC1`, 14.7%.
Regarding `COc1ccc(N(CC(=O)Nc2cccc3ccccc23)S(C)(=O)=O)c(OC)c1`, the inhibition was 7.84%.
In the case of `Cc1cccc(C(=O)N2CCC(c3nc4ccccc4s3)CC2)c1` it was 13%; in that of `O=C(CCCCO)c1ccc(O)c(Cl)c1`, -2.03%.
In the case of `COc1ccc(N2CCN(C(=O)c3cccs3)CC2)cc1` it was -16.6%; in that of `C/C(=C/c1ccccc1)C(=O)N1CCN(c2ccccc2)CC1`, 5.72%; in that of `CC(=O)NCC(=O)NC1CCCc2c1cnn2-c1ccccc1F` (configuration not stated), -0.98%.
In the case of `Nc1cc(N)nc(SCc2cccc(F)c2)n1`, the inhibition was -27.3%.
Next, `Cn1c(Nc2cccc(Cl)c2)nc2ccccc21`: -9.18%.
Next, `COC(=O)c1ccc(COc2cc([N+](=O)[O-])cc3cccnc23)cc1`: 2.3%.
In the case of `O=C(CN1CCN(c2ccc(F)cc2)CC1)Nc1ccccc1` it was -14.6%; in that of `Cc1cc(C)n(-c2ccc3nncn3n2)n1`, 38.2% (active); in that of `COc1ccccc1C(=O)Nc1ccc(Nc2ccccc2)cc1`, -11.9%.
As to `O=C(c1ccco1)N1CCN(CCOc2ccccc2)CC1`, the inhibition was -1.67%.
In the case of `CCC(=O)Nc1ccc(C(=O)NNC(=O)c2ccc(Cl)cc2)cc1` it was 1.21%; in that of `Cc1ccccc1NC(=O)N1CCCC1C(=O)NCc1ccccc1` (configuration not stated), 1.78%.
